Bioassay records from PubChem.
DAX1 inh-1: NR0B1 (DAX1) inhibition. P51843. HEK293 Gal4-DAX1 luciferase reporter, luminescence. inhibition, % at 6.75 µM. 0.99% of 340,000 active. AID 504766;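 active means inhibition above the mean over all tested compounds plus 3 SD, cut at about 4.2% in these data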;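 further: inhibition shows as a rise in luminescence from relieved DAX1 repression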
Target sequence (P51843 207-470 limits assumed): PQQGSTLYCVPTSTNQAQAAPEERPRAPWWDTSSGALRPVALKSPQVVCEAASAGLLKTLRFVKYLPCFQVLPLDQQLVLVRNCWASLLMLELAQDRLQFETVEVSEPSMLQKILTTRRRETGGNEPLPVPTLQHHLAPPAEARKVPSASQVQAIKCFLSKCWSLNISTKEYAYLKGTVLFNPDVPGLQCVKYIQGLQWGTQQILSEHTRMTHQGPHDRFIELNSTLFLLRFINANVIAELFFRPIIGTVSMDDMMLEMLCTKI
hgDAF-12 ag: hgDAF-12 agonism, primary luciferase screen | activation, % at 6.8 µM | HEK293 GAL4-hgDAF12 UAS-luciferase reporter, agonist luminescence; normalized to butyrate control | AID 687014 | 1.8% of 370,000 active;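 active means activation above a cutoff set at the mean of all screened compounds plus 3 SD, cut at about 10% in these data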
hcDAF-12 act: activates DAF-12 receptor from parasite H. contortus; HEK293 hcDAF-12 lit1-tk-luc reporter, luminescence; 0% DMSO, 100% Δ7-dafachronic acid; activation, % at 6.8 µM; 1.4% of 370,000 active;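 active means activation above the mean of all tested compounds plus 3 SD, cut at about 5.5% in these data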
DAX1 inh-2: inhibitors of DAX1 repression of SF-1 activated StAR promoter; HEK293T StAR-luciferase reporter, SF-1/DAX-1 repression relief; inhibition, % at 6.8 µM; 1.1% of 370,000 active; AID 652010;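 active means inhibition above the mean over all tested compounds plus 3 SD, cut at about 3.6% in these data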;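 further: higher inhibition means more luminescence from relief of DAX-1 repression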
ssDAF12 agonist: activators of S. stercoralis DAF-12 nuclear receptor | activation, % at 6.8 µM | HEK293 ssDAF-12/GRIP1 lit1-tk-luc reporter, luminescence; % of 3 µM dafachronic acid response | 1% of 370,000 active;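 active means activation above the mean over all tested compounds plus 3 SD, cut at about 0.9% in these data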
A number is an active result; i = inactive; nt = not tested or not shown. Most compounds without a hit are left out; they make up all but 4.1% or so of the library.

SMILES | DAX1 inh-1 | hgDAF-12 ag | hcDAF-12 act | DAX1 inh-2 | ssDAF12 agonist
O=C(CCN1C(=O)S/C(=C\C=C\c2ccccc2)C1=O)Nc1ccc(O)cc1 | i | 11.7 | i | i | i
Cc1ccc(C(=O)/C=C\C(=O)c2ccc(C)cc2)cc1 | i | i | i | i | i
O=C(CSc1ccccc1F)Nc1ccc(N2CCOCC2)cc1 | i | 12 | i | i | i
COc1ccc(OC)c(NC(=O)c2ccc(NC(C)=O)cc2)c1 | i | i | i | i | i
Oc1ccccc1C1=Nc2nc3ccccc3n2C(c2ccccc2)C1 (stereo unspecified) | i | 13.1 | i | i | i
CN(CCc1ccccn1)C(=O)CC1C(=O)NCCN1Cc1cccc(F)c1 (stereo unspecified) | i | i | i | i | i
CCc1ccccc1Nc1nc(-c2cccnc2)cs1 | i | i | i | i | i
OCc1ccccc1-c1nc(NCC2CC2)nc2ccsc12 | nt | i | i | i | i
Cc1ccc(C(=O)NC2=NCCS2)cc1 | nt | i | i | i | i
Nc1cccc(Oc2ccc3c(c2)C(=O)N(CC2CCCO2)C3=O)c1 (stereo unspecified) | i | 11 | i | i | i
COc1ccc(O)c(C(=O)c2cnn(-c3ccccn3)c2)c1 | i | i | i | i | i
CC1CCCN(CCCNS(=O)(=O)c2cc3c(cc2Br)CCN3C(=O)C2CC2)C1 (stereo unspecified) | nt | i | i | i | i
COc1ccc(S[C@]2(C(=O)N(C)C)CC(=O)N(C(=O)CCc3ccccc3)[C@@H]2c2ccc(OC)cc2)cc1 | nt | i | i | i | i
CCCN(CCC)S(=O)(=O)c1ccc(C(=O)NCc2n[nH]c(=S)n2-c2ccc(Cl)c(Cl)c2)cc1 | 5.2 | i | i | i | i
CC(C)C[C@H]1COc2c(Cl)cccc2S(=O)(=O)N1Cc1cccc(Cl)c1 | nt | i | i | i | i
Cc1ncsc1C(=O)Nc1nc2c(s1)CC(C)CC2 (stereo unspecified) | i | 13 | i | i | i
Cc1ccccc1-c1ccc2c(c1)[C@@H]1C[C@H](N(C)C(=O)c3ccco3)[C@H]([C@H](C)O)CN1CC2 | nt | i | i | i | i
CSc1nc(N)nc2c1ncn2CC(=O)NCc1ccccc1 | i | i | i | i | 0.9
N/C(=N\c1nc2ccccc2o1)NC(=O)c1ccccc1 | i | i | i | i | i
CC/C(=N/NC(=O)c1ccccc1)c1ccc(OCCN2CCOCC2)cc1 | i | i | i | i | 1.6
CCOC(=O)[C@H]1[C@H]2COc3ccc(OC)cc3[C@@H]2N2C(=O)CN(CCc3c[nH]c4ccccc34)C(=O)[C@@]12C | i | i | i | i | 1.0
C/C=C/C=C/C(=O)N1C[C@H](C)N(C)C[C@H]1C | nt | i | i | i | i
CCOc1ccccc1-c1n[nH]c(=S)o1 | i | i | 6.4 | i | 1.0
COc1ccccc1-n1cc(-c2ccc(Cl)cc2)[nH]c1=O | i | i | 6.4 | i | i
NC(=O)CNC(=O)c1ccc(Cl)cc1 | 5.6 | i | i | i | i
SMILES | DAX1 inh-1 | hgDAF-12 ag | hcDAF-12 act | DAX1 inh-2 | ssDAF12 agonist
Cc1ccc(CNS(=O)(=O)c2ccc(Cl)s2)cc1 | i | i | i | i | i
CN(C)CCNc1oc(-c2ccccc2F)nc1C#N | 5.9 | i | i | i | i
Cc1cc(N2CCN(CC(C)(C)O)C[C@@H]2C)ccc1N1CCN(CC(C)(C)O)[C@@H](C)C1 | nt | i | i | i | i
CC1(C(=O)NS(=O)(=O)Cc2cccc(Cl)c2)CCN1C(=O)Cc1cccs1 (stereo unspecified) | nt | i | i | i | i
O=C(Nc1ccc(F)cc1)OCc1cn(Cc2ccc(F)cc2)nn1 | nt | i | i | i | i
c1ccc(Cn2ccc3ccc(-c4ccc5ccn(Cc6ccc7ccccc7c6)c5c4)cc32)cc1 | nt | i | i | i | i
O=C(Cc1sc(Nc2ccccc2)nc1-c1ccccc1)NCc1ccccn1 | i | 11 | 6.0 | i | i
O=c1c2ccccc2nc2sc3ccccc3n12 | i | i | i | i | i
O=C1OCc2cc(NC(=O)C3CCCO3)ccc21 (stereo unspecified) | i | i | 5.8 | i | i
NC(=O)C1CC(=O)N(c2ccc(OCc3ccc(Cl)cc3)cc2)C1 (stereo unspecified) | i | 11.6 | i | i | i
COc1ccc(C)cc1Nc1nc(N)c2ccccc2n1 | i | i | i | i | i
O=C(N/N=C/c1ccc2ncccc2c1)c1ccco1 | i | i | i | 4.2 | i
Cc1ccc2nc(-c3cccc(Br)c3)c(Cc3cccc(F)c3)n2c1 | nt | 10.8 | i | 4.3 | i
Cc1ccc(-c2ccc3nnc(SCC(N)=O)n3n2)cc1 | 7.0 | i | i | i | i
CC(=O)C1(C(=O)NCc2ccccc2)CC(c2ccccn2)=NO1 (stereo unspecified) | nt | i | i | i | i
CN(CCCC1CCCC1)C(=O)CCc1nnc(-c2ccccc2)o1 | 5.4 | 11.9 | i | i | i
COc1ccc(-c2cn3ccccc3n2)cc1[N+](=O)[O-] | i | 11 | i | i | i
CCCOc1cccc(C(=O)Nc2cccc(NC(=O)c3ccco3)c2)c1 | i | i | i | i | i
O=C(CCc1ccccc1)NC(=S)Nc1cccc(C(=O)O)c1 | i | i | i | 4.0 | i
COC(=O)CNC(=O)CCc1nnc(C2(c3ccc(Cl)cc3)CCC2)o1 | 4.4 | i | i | i | i
COC(=O)CNC(=O)c1cc(OC)cc(OC)c1 | i | i | i | 3.8 | i
CCOC(=O)N1CCC(NC(=O)c2ccc(Cl)cc2)CC1 | i | i | i | i | i
CCCCN1CC(COCc2ccccc2)Oc2cccc(Sc3ccc(OC)c(OC)c3)c2S1(=O)=O (stereo unspecified) | nt | i | i | 4.2 | i
CCc1ccc(NC(=O)c2ccc3nc(N)sc3c2)cc1 | i | i | i | i | i
Cc1[nH]c2ccccc2c1-c1csc(NC(=O)CSCCO)n1 | 5.5 | i | i | i | i
SMILES | DAX1 inh-1 | hgDAF-12 ag | hcDAF-12 act | DAX1 inh-2 | ssDAF12 agonist
Clc1ccccc1CNCC1CCCO1 (stereo unspecified) | 5.9 | i | i | i | i
O=c1cc(-c2ccccc2)oc2cccc(O)c12 | 4.9 | i | i | i | i
CCN(CC)C(=O)c1cccc(-c2csc(C(C)(O)c3cccc(F)c3)n2)c1 (stereo unspecified) | nt | i | i | i | i
Cc1ccc(-c2cccc(=O)o2)cc1 | nt | i | i | i | i
O=C(Nc1cccc([N+](=O)[O-])c1)c1cc2ccccc2cc1O | i | i | i | i | i
O=C(O)C/C(=C\c1ccc(Cl)cc1)c1nc2ccccc2o1 | nt | i | i | i | i
O=Cc1c(-c2ccc(F)cc2)nc2ccccn12 | i | i | i | i | i
COc1ccccc1NC(=S)N1CC(C)OC(C)C1 (stereo unspecified) | 4.6 | i | i | i | i
COc1ccc(NC(=S)N2CCN(Cc3cccc(F)c3)CC2)c(OC)c1 | 5.0 | i | i | i | i
